Source: PubChem (several laboratories)
The list is not random: actives were taken first. Their share in the collection is about 3.1%.
Neddyl block = inhibitors of cullin neddylation, primary screen, biochemical, TR-FRET, uHTS, NAE and Ubc12; calls only at 25 µM; NEDD8-conjugating enzyme Ubc12 (Homo sapiens) + NEDD8-activating enzyme E1 regulatory …; 360,000 tested, 0.58% active; AID 651699, 2012; in the data active = inhibition above about 36%
proKLK7 act = proKLK7 zymogen activators, primary screen, biochemical, fluorescence intensity. Kallikrein-7 (Homo sapiens), P49862. purified proKLK7, EDANS-DABCYL substrate fluorescence; 100% is mature enzyme control, 0% vehicle. activation, % at 7 µM. 370,000 tested, 0.9% active. AID 652039, 2013;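 active = activation above the mean of all tested compounds plus 3 SD, computed per campaign excluding outliers beyond control limits, cut at about 13% in these data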
Rin1-Abl PPI inh = inhibitors of Rin1-Abl protein binding, primary screen, biochemical, TR-FRET | inhibition, % at 7.35 µM | Tyrosine-protein kinase ABL1 (Homo sapiens) + Ras and Rab interactor 1 (Homo sapiens), … | AID 588664, 2011 | 360,000 tested, 0.4% active; in the data active = inhibition above about 5%, passing the limit was not always enough
LEDGF integ inh = blockers of LEDGF/p75-dependent integrase strand transfer – biochemical, TR-FRET, high throughput, primary screen; AID 743269, 2014; inhibition, % at 3.7 µM; TR-FRET IN-LEDGF/p75 DNA integration, Eu/Cy5; 370,000 tested, 0.64% active; HIV-1 integrase (with human LEDGF/p75);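 active = inhibition above the screen-wide mean plus 3 SD, cut at about 13% in these data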;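 note: signal is the Cy5 over europium emission ratio at 671 and 618 nm; 0% = plate median of compound wells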
UHRF1 MBD2 ctr = UHRF1 methylated DNA binding inhibitors, primary screen, counter-screen for MBD2 inhibitor project, biochemical, TR-FRET, human UHRF1, single concentration | 370,000 tested, 0.75% active | AID 687016, 2013 | inhibition, % at 4.4 µM | UHRF1 binding to methylated oligo; in the data active = inhibition above about 21%;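 note: UHRF1 SRA domain binding a hemimethylated CpG hairpin DNA probe; 0% = median of test compound wells and 100% = reference inhibitor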
MBD2 inh = inhibitors of MBD2 binding to methylated DNA, primary screen, biochemical, TR-FRET, DNA-binding domain, human; Methyl-CpG-binding domain protein 2 (Homo sapiens), Q9UBB5; MBD2 binding to methylated oligonucleotide; inhibition, % at 4.4 µM; 370,000 tested, 0.31% active; AID 686964, 2013; in the data active = inhibition above about 13%
* marks the source's active call; other numbers are inactive results; i = inactive; . = no result shown; + = active, no number.

SMILES	Neddyl block	proKLK7 act	Rin1-Abl PPI inh	LEDGF integ inh	UHRF1 MBD2 ctr	MBD2 inh
COCCN1C(=O)CSCC1(C)C(=O)Nc1ccc2c(c1)OCCO2 (stereo not drawn)	i	1	.	4	-1	-1
CCCCCCSc1ccc([C@H]2N[C@@](Cc3ccccc3)(C(=O)OC)[C@H]3C(=O)N(C)C(=O)[C@@H]23)cc1OC	i	0	0	1	0	3
Cc1nc2ccc(NC(=O)/C=C/C(=O)O)cc2nc1C	i	-6	-3	1	-2	-3
CC(C)N(CC#CCC(O)(c1ccccc1)c1ccccc1)CCO	i	0	2	5	26*	-2
Cc1c(O)c(CN(C)C)cc2c1oc(=O)c1ccccc12	i	0	-3	-2	-1	-2
Cc1cc(C)c(-c2cc(NC(=O)COC(=O)c3ccc(NC(=O)CC#N)cc3)n(-c3ccccc3)n2)cc1C	i	0	-3	-1	26*	11
O=c1[nH]c(/C=C\c2cccc(O)c2)nc(O)c1[N+](=O)[O-]	i	-1	-2	-1	6	-5
Cc1c(NC(=O)C(C)Sc2nc3ccccc3c(=O)n2CCO)c(=O)n(-c2ccccc2)n1C (stereo not drawn)	i	-1	-4	-3	2	-2
COc1ccc(-n2nnnc2C(c2cc3ccccc3o2)N2CCN(C/C=C/c3ccccc3)CC2)cc1 (stereo not drawn)	i	1	-2	10	23*	5
CCc1sc(C(=O)NCCc2ccc(S(N)(=O)=O)cc2)cc1Br	i	0	1	3	21*	5
COC(=O)[C@]12C[C@H](CC(=O)NCC3CCCCC3)C(=O)N(Cc3ccco3)C1=C[C@H](C(C)(C)C)O[C@@H]2C	.	0	.	-1	1	1
CN(C)CCNc1ccc2nnn3c4ccc(O)cc4c(=O)c1c23	i	1	-18	-2	8	7
CCCCN1C2=NC(c3ccccc3)CN2c2ccccc21 (stereo not drawn)	i	1	-4	5	0	-1
C=CCOc1ccc2c(CC)cc(=O)oc2c1C	+	0	0	1	-2	-2
Cc1c(Cl)cnc(NC(=O)COC(=O)C(NC(=O)c2ccco2)C(C)C)c1Cl (stereo not drawn)	i	0	-1	2	1	-1
O=C(O)/C=C/C(=O)Nc1ccc(O)cc1	i	1	5	14*	-5	-3
COc1cc(/C=N/NC(=O)c2ccc(CN3C(=O)c4cccc5cccc3c45)cc2)cc(OC)c1O	+	-4	-1	2	0	2
Cc1cc(Oc2ccc(C#N)cc2)nc(N2CCOCC2)n1	i	0	-3	1	21*	11
CCOc1ccccc1CNc1ccc(O)cc1	i	0	1	25*	17	7
NC(Cc1c[nH]c2ccccc12)C(=O)NCc1ccccc1 (stereo not drawn)	i	0	1	7	25*	-2
C=CCCC1CN(CC=C)S(=O)(=O)c2c(F)cccc2O1 (stereo not drawn)	.	0	.	1	22*	8
O=S(=O)(c1ccc2nc(N3CCN(c4ccc(F)cc4)CC3)ccc2c1)N1CCCCC1	i	-1	1	5	24*	12
O=C(O)c1ccccc1NS(=O)(=O)c1ccc2c(c1)OCCO2	+	0	-4	-3	-1	0
Cc1ccc(S(=O)(=O)N2CCN(C(=O)c3cccc(-n4cccc4)c3)CC2)cc1	i	0	-2	4	8	1
N/C(=N\OC(=O)Cc1cccs1)c1ccccc1	i	-1	5	-2	21*	9
